Compounds with a hit are over-represented: about 3.3% of the library has one in this group of screens.
CASP6 VEID inh = blocks human caspase-6 cleavage activity; 350,000 tested, 0.53% active; P55212; purified caspase-6, Z-VEID-R110 cleavage fluorescence; inhibition, % at 12.5 µM;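 active = mean inhibition across replicates at least about 35%, with every replicate also reaching that limit, limit read from the data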
FGF22 binding = shifts melting point of recombinant human FGF22; Q9HCT0; recombinant FGF22 thermal shift, SYPRO orange fluorescence; percent of sucrose octasulfate shift, DMSO zero; activity (Tm shift, normalised), % at 9.99 µM; 340,000 tested, 1.5% active; AID 651658;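 active = mean Tm shift, scaled 0 neutral to 100 positive control, at about 1.3% or above, every replicate too, limit read from the data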
ERAP1 inh = inhibitors of human ERAP1 aminopeptidase; Q9NZ08; recombinant ERAP1, Leu-AMC fluorescence, 60 min; inhibition, % at 10.7 µM; 340,000 tested, 0.15% active; AID 652197;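 active = mean replicate inhibition of at least 30%, or all replicates individually reaching that 30% level; inactive = mean below 30% and not every replicate reaching it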
Target sequence (Q9NZ08 whole entry, looked up): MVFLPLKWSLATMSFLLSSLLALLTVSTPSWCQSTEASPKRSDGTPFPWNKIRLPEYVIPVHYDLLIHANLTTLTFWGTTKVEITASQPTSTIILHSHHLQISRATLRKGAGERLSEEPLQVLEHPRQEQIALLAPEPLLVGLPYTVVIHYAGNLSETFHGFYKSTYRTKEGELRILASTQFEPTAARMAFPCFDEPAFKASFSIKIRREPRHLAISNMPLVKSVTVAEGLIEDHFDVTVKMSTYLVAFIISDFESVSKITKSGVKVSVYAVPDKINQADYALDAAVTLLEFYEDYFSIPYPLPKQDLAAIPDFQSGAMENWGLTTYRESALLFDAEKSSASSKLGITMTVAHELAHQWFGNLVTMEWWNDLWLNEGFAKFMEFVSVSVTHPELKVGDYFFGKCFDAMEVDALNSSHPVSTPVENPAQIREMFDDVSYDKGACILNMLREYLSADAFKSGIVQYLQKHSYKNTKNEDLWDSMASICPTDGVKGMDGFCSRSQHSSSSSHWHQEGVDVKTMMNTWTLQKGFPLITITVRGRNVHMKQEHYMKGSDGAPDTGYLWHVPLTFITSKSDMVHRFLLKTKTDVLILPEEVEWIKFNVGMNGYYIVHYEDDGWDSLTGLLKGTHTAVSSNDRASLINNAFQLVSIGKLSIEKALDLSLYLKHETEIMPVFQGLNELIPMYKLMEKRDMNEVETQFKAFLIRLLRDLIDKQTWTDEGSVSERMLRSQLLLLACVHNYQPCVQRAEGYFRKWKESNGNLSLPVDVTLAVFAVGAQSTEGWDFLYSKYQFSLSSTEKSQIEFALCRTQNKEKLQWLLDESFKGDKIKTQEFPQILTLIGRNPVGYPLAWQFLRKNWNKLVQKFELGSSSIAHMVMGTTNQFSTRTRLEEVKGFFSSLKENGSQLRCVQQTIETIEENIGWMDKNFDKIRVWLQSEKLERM
SIRT5 block = sirtuin-5 (human) deacylase inhibition; Purified SirT5, succinyl-peptide AMC, trypsin-coupled fluorescence; 330,000 tested, 1.1% active; AID 652115; Q9NXA8; inhibition, % at 15 µM; in the data active = inhibition above about 15%
INS-1E GSIS act = GLuc luminescence reporter in INS-1E cells, primary screen for activators of glucose-dependent secretion of insulin. INS-1E GLuc reporter insulin secretion, 2-3 h. activation, % at 16.6 µM. 370,000 tested, 0.61% active. AID 743287;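 active = lowest replicate activation of at least 40%, so every replicate reaches that level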
Large screens that a line does not name were inactive.

CS(=O)(=O)N1C[C@@H]2C(c3ccccc3)[C@H](C1)N2CC1CC1 (stereo partly specified)	none (no result: CASP6 VEID inh, FGF22 binding, ERAP1 inh, SIRT5 block)
COC(=O)C[C@]1(C(=O)OC)CN(C#N)N(c2ccc(Cl)cc2)C12c1ccccc1-c1ccccc12	none (no result: FGF22 binding)
CCN(CC)P(=O)(c1n(CC)cc[n+]1CC)N(CC)CC	ERAP1 inh 109
O=C1Nc2ccccc2/C1=C/c1nc2ccccc2c(=O)n1-c1ccc(O)cc1	none
COC(=O)[C@@H]1[C@@H](C(=O)OC)C2(c3ccccc3-c3ccccc32)N(c2ccc(Cl)cc2)N1C#N	SIRT5 block 17 (no result: FGF22 binding)
CN(C)[C@@H]1C(=O)C(C(N)=O)=C(O)[C@@]2(O)C(=O)C3=C(O)c4c(O)ccc(Cl)c4[C@@](C)(O)C3C[C@@H]12 (stereo partly specified)	CASP6 VEID inh 44
O=C1OCCC1C(=O)c1ccccc1 (stereo unspecified)	FGF22 binding 44 (no result: SIRT5 block, INS-1E GSIS act)
COc1cccc(C2(O)CCN(CC(=O)Nc3nc(C)cs3)CC2)c1	FGF22 binding 43
COc1ccc(C(=O)OC2CC[C@@]3(C)C4CCC5[C@]6(O)CC(O)[C@@]7(O)C(CN8CC(C)CCC8[C@@]7(C)O)[C@]6(O)C[C@@]53O[C@]24O)cc1OC (stereo partly specified)	INS-1E GSIS act 46
Cc1cccc(S(=O)(=O)N2[C@@H]3Cn4c(ccc(-c5ccc(F)cc5)c4=O)[C@H]2[C@@H](C(=O)O)[C@@H]3CO)c1	none (no result: CASP6 VEID inh, FGF22 binding, ERAP1 inh, SIRT5 block)
O=C1NC(=O)C(=Cc2ccc(SC3CCCCC3)o2)C(=O)N1	CASP6 VEID inh 67
N#Cc1cccc(-c2ccc([C@H]3[C@H](CO)N4CCCCN(C(=O)Cc5ccncc5)C[C@@H]34)cc2)c1	none
Cc1cccc(-n2c(/C=C/c3ccc([N+](=O)[O-])o3)nc3ccccc3c2=O)c1	SIRT5 block 18
CC(C)NC(=O)N1C[C@@H]2C(c3ccccc3)[C@H](C1)N2C (stereo partly specified)	none (no result: CASP6 VEID inh, FGF22 binding, ERAP1 inh, SIRT5 block)
COc1ccc(N2C(=O)/C(=C/c3ccc(C)o3)C(=O)NC2=S)c(OC)c1	CASP6 VEID inh 38
COC(=O)[C@@H]1[C@@H](CO)[C@@H]2Cn3c(ccc(C4=CCCCC4)c3=O)[C@H]1N2CC1CCCCC1	none (no result: FGF22 binding)
CC[C@H]1C=C(C(=O)N[C@@]2(C(=O)O)C[C@H]2CC)[C@H]2CCC(=O)[C@H]2C1	none (no result: INS-1E GSIS act)
CC(=O)N1C[C@@H]2N[C@H](C1)C2c1ccc(Br)cc1 (stereo partly specified)	none (no result: CASP6 VEID inh, FGF22 binding, ERAP1 inh, SIRT5 block)
COCC#Cc1ccc([C@H]2[C@H](CO)N3CCCCN(C(=O)Cc4ccccn4)C[C@@H]23)cc1	none
CN1[C@@H]2CN(CC(F)(F)F)C[C@H]1C2c1ccc(Br)cc1 (stereo partly specified)	none (no result: CASP6 VEID inh, FGF22 binding, ERAP1 inh, SIRT5 block)
O=C(Cc1cccnc1)N1CCCCN2[C@H](CO)[C@H](c3ccc(C#CC4CC4)cc3)[C@H]2C1	none (no result: INS-1E GSIS act)
O=C(c1ccc2c(c1)N(Cc1ccc(F)cc1)CCS2)N1CCC2(CC1)OCCO2	none
O=C(c1ccc2c(c1)ncn2-c1ccc(F)cc1F)N1CCC2(CC1)OCCO2	FGF22 binding 44
O=C(c1ccccc1)C1NC1c1ccccc1 (stereo unspecified)	none (no result: ERAP1 inh, SIRT5 block)
CCCCN1CCC(C#N)(Nc2ccccc2)CC1	SIRT5 block 22 (no result: FGF22 binding)
COc1ccc(N2C(=O)/C(=C/c3ccc(OC)c(OC)c3)C(=O)NC2=S)cc1	none (no result: INS-1E GSIS act)
Cn1cccc1/C=C1/C(=O)NC(=S)N(Cc2ccc(F)cc2)C1=O	CASP6 VEID inh 35
O=S1(=O)CCN(CCc2c[nH]c3ccccc23)CC1	FGF22 binding 43 (no result: CASP6 VEID inh)
CS(=O)(=O)N1C[C@@H]2N[C@H](C1)C2c1ccccc1 (stereo partly specified)	none (no result: CASP6 VEID inh, FGF22 binding, ERAP1 inh, SIRT5 block)
Cc1cc(OCC(=O)NC(Cc2ccc(Cl)cc2)C(=O)O)c2c3c(c(=O)oc2c1)CCCC3 (stereo unspecified)	ERAP1 inh 31 (no result: SIRT5 block, INS-1E GSIS act)
COC(=O)C1=C(C(=O)OC)C2OC1c1cc3ccccc3cc12	INS-1E GSIS act 118 (no result: SIRT5 block)
CN(C)[C@@H]1C(=O)C(C(N)=O)=C(O)[C@@]2(O)C(=O)C3=C(O)c4c(O)cccc4[C@@](C)(O)C3[C@H](O)C12 (stereo partly specified)	CASP6 VEID inh 45, SIRT5 block 36
COc1ccc(NC2(C#N)CCCCC2)cc1	none (no result: ERAP1 inh, SIRT5 block)
Cc1cc(OCC(=O)NCc2ccncc2)c2c3c(c(=O)oc2c1)CCC3	none
COc1ccc(-n2c(/C=C3\C(=O)Nc4ccccc43)nc3ccccc3c2=O)cc1	SIRT5 block 112

Bioassay records from PubChem.
